Screening data as filed in PubChem BioAssay.
In the library only some 4% were active in any assay of this set; here they are far more common.
Anthrax LF prot: inhibitors of Bacillus anthracis lethal factor protease. multiplex microsphere protease cleavage assay, LF. inhibition, % at 10 µM. 0.12% of 360,000 active. AID 588501; note: plate controls were buffer without enzyme for full effect and enzyme alone for no effect
MazEF act: activators of E. coli MazEF toxin-antitoxin RNase | P0AE70 | FAM/BHQ RNA-DNA oligo cleavage fluorescence, 5 h | activation, % at 20 µM | 0.32% of 350,000 active; in the data active = activation above about 50%
Target sequence (P0AE70 whole entry, looked up): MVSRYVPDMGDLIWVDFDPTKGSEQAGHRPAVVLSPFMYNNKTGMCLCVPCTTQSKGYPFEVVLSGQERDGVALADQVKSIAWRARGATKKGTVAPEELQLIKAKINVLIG
BoNT F protease: blocks Botulinum neurotoxin F light chain protease; 0.22% of 360,000 active; inhibition, % at 10 µM; Multiplex microsphere protease cleavage assay, flow cytometry; in the data active = inhibition above about 35%, passing the limit was not always enough; inconclusive = no clear call, values can overlap the other calls; note: plate controls were buffer without enzyme for full effect and enzyme alone for no effect
DUSP3 inh: DUSP3 (human) phosphatase inhibition. P51452. recombinant VHR phosphatase, pNPP absorbance. inhibition, % at 13.3 µM. 0.52% of 290,000 active. AID 1654; in the data active = inhibition above about 50%
Target sequence (P51452 whole entry, looked up): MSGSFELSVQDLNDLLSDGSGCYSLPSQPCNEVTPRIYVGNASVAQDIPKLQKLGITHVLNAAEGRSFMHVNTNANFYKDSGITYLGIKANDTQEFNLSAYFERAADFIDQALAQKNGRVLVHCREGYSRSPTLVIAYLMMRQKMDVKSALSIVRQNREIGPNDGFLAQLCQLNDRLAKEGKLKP
Autofluor counter: counter-screen for toxin protease inhibitors: compound fluorescence | compound autofluorescence counterscreen, microsphere flow cytometry; active compounds read high | fluorescence intensity (test concentration not listed) | 3.1% of 360,000 active; in the data active = fluorescence intensity above about 16000; inconclusive = no clear call, values can overlap the other calls
BoNT-A LC inh2: BoNT A light chain protease inhibition; multiplex microsphere protease substrate cleavage, flow cytometry; inhibition, % at 10 µM; 0.17% of 360,000 active; AID 588499; note: plate controls were buffer without enzyme for full effect and enzyme alone for no effect
* = called active by the depositor; ? = inconclusive; · = no result shown. Cut-off read from the data, not from the text of the source, unless noted: active = inhibition above about 30%; inconclusive = no clear call, values can overlap the other calls; inactive = below that.

SMILES	Anthrax LF prot	MazEF act	BoNT F protease	DUSP3 inh	Autofluor counter	BoNT-A LC inh2
O=C(c1cccs1)n1nc(-c2ccccc2)nc1NCc1ccc(F)cc1	-3	-4	-6	-5	25264*	?
O=C(CSc1ncccn1)Nc1ccccc1	3	-7	2	-11	20507*	?
CC1(C)C(C(N)=O)C(=O)NC(=O)C1C(N)=O (stereo not drawn)	-6	4	-9	·	4178	0
Cc1cccc(NC(=O)c2ccccc2C(=O)O)c1	-1	8	3	3	19743*	1
Cc1ccc(Nc2c([N+](=O)[O-])ccc3nonc23)c(C)c1	-10	2	?	·	4051	2
CCOC(=O)CSc1nnc(CSc2nc3sc4c(c3c(=O)[nH]2)CCC4)n1C	5	-5	7	8	9729	0
COc1ccc(OC)c(S(=O)(=O)Nc2ccc(Oc3ccccc3)cc2)c1	-11	2	-1	-1	21725*	2
Cc1ccc(C)n1-n1c(C)nc2scc(-c3ccccc3)c2c1=O	-3	2	-2	6	21049*	-2
CN1CCN(S(=O)(=O)c2ccc(NC(=O)Cc3cccs3)cc2)CC1	1	2	10	-9	19616*	8
C=CCOc1c(CNc2cccc(C(=O)O)c2)cccc1OC	-2	-12	-5	-2	2535	0
COC(=O)Nc1ccc(=O)n(Cc2c(Cl)cccc2Cl)c1	-2	-6	-7	14	23829*	-1
O=C(N/N=C/c1cccs1)c1cccc(NC(=O)c2ccc(Cl)cc2)c1	·	·	·	0	·	·
CCCCNC(=O)N1CCN(c2ccccc2OCC)CC1	0	3	0	15	1951	0
O=C(CSc1nnc(-c2ccncc2)n1Cc1ccccc1)NCCc1ccccc1	-2	-5	-8	14	3119	-1
Cc1ccc(-c2nc3ccccn3c2NC(=O)c2ccco2)cc1	-8	5	-21	27	6801	-3
Cc1cccc(Nc2ccc(C(=O)O)cc2[N+](=O)[O-])c1C	17	-4	4	53*	2897	1
Nn1c(SCC(=O)Nc2ccc3c(c2)OCCO3)nnc1-c1ccccn1	0	-1	-12	7	2792	-2
Nc1cccc(Oc2c(F)c(F)c(Oc3cccc(N)c3)c(F)c2F)c1	?	3	38*	4	3904	10
CC(C)Cn1c(NCCO)nc2ccccc21	-1	2	0	24	19740*	1
C=CCN1/C(=C(\C#N)C2=NS(=O)(=O)c3ccccc32)N(C)c2ccccc21	-2	1	2	-10	16828*	-1
CSCCC(NC(C)=O)C(=O)OCC(=O)N(c1ccccc1)c1ccccc1 (stereo not drawn)	4	2	4	2	2586	-1
CCCCCCc1nc2ccccc2c(=O)n1NC(=O)c1c(O)c2c(n(CC(C)C)c1=O)CCCC2	-4	-5	-29	10	4770	0
CCOC(=O)[C@]12CCCC=C1N(Cc1ccc(Cl)cc1Cl)C(=O)[C@H](CC(=O)NCc1ccc(C)o1)C2	-7	·	-2	·	4292	-1
CCn1ncc(C2=NOC(C(=O)NCc3ccccc3)C2)c1C (stereo not drawn)	-1	3	-10	21	26555*	?
Cc1ccccc1NC(=O)CN1C(=O)CSc2ccccc21	-5	-1	0	18	4498	1
SMILES	Anthrax LF prot	MazEF act	BoNT F protease	DUSP3 inh	Autofluor counter	BoNT-A LC inh2
Cc1ccc(NC(=O)CCn2cnc3ccccc3c2=O)cc1Cl	1	-6	-10	-9	2551	-1
Cc1ccnc(SC2CC(=O)N(c3ccc(Cl)cc3)C2=O)n1 (stereo not drawn)	-4	6	?	31	3056	1
CCCn1c(=O)c(F)cn(Cc2ccc(OC)c([N+](=O)[O-])c2)c1=O	2	10	3	48	21734*	2
CC(=O)Nc1ccc2nc(SCC(=O)Nc3ccc(N4CCOCC4)c(Cl)c3)sc2c1	10	2	-10	10	9858	-1
CS(=O)(=O)N(Cc1ccc(C(=O)NCCSCc2ccco2)cc1)c1ccccc1	-9	5	2	-17	21841*	1
CCOC(=O)C1CCCN(C(=O)N2CCOCC2)C1 (stereo not drawn)	-2	-1	-1	12	19919*	?
O=C(NC1CCCc2c1cnn2-c1ccc(F)cc1F)c1cnccn1 (stereo not drawn)	0	8	-2	17	2796	0
CCC/C(C(=O)NCCO)=C1/c2ccccc2C(=O)N1c1ccccc1	2	-4	4	·	4140	0
CCN(CC)CCN1C(=O)C(O)=C(C(C)=O)C1c1ccc(OC)c(OC)c1 (stereo not drawn)	-1	1	7	10	2672	0
O=C(NC1CCCC1)C(c1ccc(F)cc1)N(Cc1ccccc1)C(=O)c1csnn1 (stereo not drawn)	-1	7	-11	17	3628	-2
CCN1CCN(c2nc3ccccc3nc2C(C#N)S(=O)(=O)c2ccc(C)c(C)c2)CC1 (stereo not drawn)	-1	7	-2	8	22821*	0
COc1ccc(Cl)cc1NC(=O)CN(C)CC(=O)Nc1ccc(Br)cc1	-1	0	-3	21	3826	0
O=c1[nH]c2ccc(Cl)cc2c(-c2ccccc2)c1N1CCN(CCO)CC1	-1	3	1	21	20528*	?
CC1CCCN(Cc2c(O)ccc3c(=O)c(-c4nc5ccccc5s4)c(N)oc23)C1 (stereo not drawn)	-4	-9	-10	25	25322*	?
Cc1ccc(CS(=O)(=O)CCC(=O)NCCCN2CCCC2)cc1	0	2	-4	51*	7359	0
O=C(NCc1ccc(Cl)cc1Cl)c1ccccn1	0	1	-3	17	24310*	-3
O=C(Nc1cc([N+](=O)[O-])ccc1F)c1ccc2c(c1)OCCO2	2	-2	-1	34	2467	0
COC(=O)c1scc(C)c1N/N=C(\C)c1ccc(F)cc1	-10	-9	-11	31	23635*	?
CN1CCc2c(sc3c2C(=O)NC(/C=C/c2ccco2)N3)C1 (stereo not drawn)	-3	66*	-14	·	12632	0
Cc1ccc(NC2CCCN(C(=O)CCN3CCOCC3)C2)cc1C (stereo not drawn)	2	-5	2	53*	5569	-3
Cc1ccc(NC(=O)c2sc(Cl)nc2-c2ccccc2)cc1C	2	67*	-1	33	2992	0
CCC(C)OC(=O)c1cc(C)nc2c(Br)cc(Br)cc12 (stereo not drawn)	-1	-3	-8	58*	3128	1
CCN(CC)S(=O)(=O)c1cc(NC(=O)Cn2cnc3ccccc3c2=O)ccc1C	4	4	0	12	16361*	0
CN(CC(=O)Nc1ccc(F)c(F)c1F)c1ncnc2sccc12	6	2	5	16	4460	1
